Compounds with a hit are over-represented: about 2.3% of the library has one in this group of screens.
Mcl1-Bid inh = disrupts binding of human Mcl-1 to Bid peptide. 0.97% of 220,000 active. inhibition, % at 21.7 µM. AID 1021. TR-FRET Mcl-1/Bid-Dy647 peptide binding, 1536-well;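 active = compounds that cut the binding signal by more than half at the single screening dose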;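 also: His-tagged Mcl-1 with europium anti-His antibody binding Bid BH3 peptide; 0% = Mcl-1 plus peptide wells and 100% = peptide-only wells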
Bim-Mcl-1 = inhibitors of Bim-Mcl-1 interaction, human | AID 1009 | Bead-based flow cytometry, Bim peptide-Mcl-1 binding | Q07820 | inhibition, % at 10 µM | 0.1% of 190,000 active; in the data active = inhibition above about 40%;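 also: 0% = no compound tracer wells and 100% = peptide blocker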
MCL1 BIM primary = disrupts human MCL1 binding to BIM-BH3 peptide | GST-MCL1 / FITC-Bim-BH3 fluorescence polarization | inhibition, % at 10.9 µM | 0.68% of 320,000 active | AID 2057;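 active = inhibition above the mean inhibition of all tested compounds plus 3 SD, set per campaign, cut at about 40% in these data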;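 also: 0% = DMSO wells and 100% = unlabeled Bim-BH3 peptide control; higher means more loss of mP so more displacement of Bim peptide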
Mcl1-Noxa inh = disrupts binding of human Mcl-1 to Noxa peptide. TR-FRET Mcl-1/Noxa peptide binding, 2 h. Q07820. inhibition, % at 21.7 µM. 1.5% of 220,000 active;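 active = compounds that cut the protein-peptide binding signal by more than 50% relative to plate controls in a single-dose test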;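 also: His-tagged Mcl-1 with rhodamine Noxa BH3 peptide and terbium anti-His antibody; 0% = Mcl-1 plus Noxa peptide wells and 100% = peptide-only wells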
Bcl-xL primary = Bcl-xL (human) inhibition; 0.7% of 320,000 active; Q07817; GST-Bcl-xL / FITC-Bim BH3 peptide fluorescence polarization; inhibition, % at 10.9 µM;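 active = inhibition above the mean of all tested compounds plus 3 SD, cutoff set per campaign, cut at about 30% in these data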;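 also: 0% = DMSO wells and 100% = unlabeled Bim-BH3 peptide competitor; inhibitors lower millipolarization by displacing the labeled peptide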
GLD-1 RNA inh = GLD-1-TGE RNA interaction inhibition (C. elegans) | Q17339 | purified GLD-1 + fluorescein TGE RNA, fluorescence polarization | inhibition, % at 5.96 µM | 0.44% of 320,000 active;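 active = percent inhibition above a per-plate cutoff, the plate mean of test compounds plus 3 SD, cut at about 30% in these data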;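 also: 0% = DMSO wells with GLD-1 and probe and 100% = wells lacking GLD-1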
Target sequence (Q17339 whole entry, looked up): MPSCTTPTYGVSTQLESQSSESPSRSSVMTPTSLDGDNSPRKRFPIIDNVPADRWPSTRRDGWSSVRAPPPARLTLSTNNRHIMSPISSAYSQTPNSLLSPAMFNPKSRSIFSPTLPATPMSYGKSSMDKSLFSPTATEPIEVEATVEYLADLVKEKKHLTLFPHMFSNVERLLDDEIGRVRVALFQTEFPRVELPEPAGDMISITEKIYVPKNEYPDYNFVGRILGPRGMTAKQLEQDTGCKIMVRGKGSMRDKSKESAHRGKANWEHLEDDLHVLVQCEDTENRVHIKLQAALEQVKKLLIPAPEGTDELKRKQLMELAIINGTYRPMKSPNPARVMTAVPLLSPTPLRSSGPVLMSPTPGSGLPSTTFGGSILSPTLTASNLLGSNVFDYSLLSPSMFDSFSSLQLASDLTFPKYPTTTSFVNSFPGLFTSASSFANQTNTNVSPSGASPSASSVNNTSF
Bcl-xL conf = Bcl-xL (human) inhibition, MCL1 counter-screen confirmation; shares compounds with MCL1 BIM primary; GST-Bcl-xL / FITC-Bim BH3 peptide FP binding; inhibition, % at 10.9 µM; 54% of 1,700 active; AID 2166;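 active = inhibition above a cutoff equal to the mean inhibition of all tested compounds plus 3 SD, cut at about 30% in these data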;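 also: 0% = DMSO wells and 100% = unlabeled Bim BH3 control peptide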
MCL1 inh confirm = MCL1-BIM-BH3 interaction inhibition, confirmation; GST-MCL1 / FITC-Bim-BH3 fluorescence polarization; 61% of 1,700 active; AID 2168; shares compounds with MCL1 BIM primary; inhibition, % at 10.9 µM;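 active = inhibition above the average of all tested compounds plus 3 SD, cut at about 40% in these data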;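 also: 0% = DMSO wells and 100% = unlabeled Bim-BH3 control peptide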
An asterisk follows results filed as active; x = not tested or not shown; + = active, no number.

SMILES | Mcl1-Bid inh | Bim-Mcl-1 | MCL1 BIM primary | Mcl1-Noxa inh | Bcl-xL primary | GLD-1 RNA inh | Bcl-xL conf | MCL1 inh confirm
CNC(=O)c1c(N)sc2c1CCCCC2 | 4 | -4 | 72* | 21 | 56* | 36* | 44* | 52*
COC(=O)c1ccc(/C=N/NC(=O)c2ccc3nc[nH]c3c2)cc1 | x | x | 7 | x | 9 | -5 | x | x
CCOc1ccc(CN(C)C(=O)[C@H](C)NC(=O)c2ccco2)cc1OC | x | x | 6 | x | 5 | -1 | x | x
CCOC(=O)c1cnc(-n2[nH]c(C)cc2=O)[nH]c1=O | -164 | 1 | 74* | -9 | 1 | -4 | 5 | 81*
COc1ccc(N2CCN(C(CNC(=O)c3cccc(Cl)c3)c3cccnc3)CC2)cc1 (stereo not drawn) | -19 | 0 | 4 | 6 | 6 | 4 | x | x
CC1=N/C(=C/c2ccco2)C(=O)O1 | -96 | -2 | x | 27 | x | x | x | x
Cc1cc(N2CCN(C)CC2)nc2ccc(NC(=S)N3CCCCC3)cc12 | -93 | -1 | x | 24 | x | x | x | x
Cc1sc2cc3c(c(C(=O)c4ccccc4)[n+]2c1C)-c1cccc2cccc-3c12 | -25 | 1 | 4 | 23 | 11 | 2 | x | x
O=C(Nc1ccc(Nc2ccncc2)cc1)c1ccc([N+](=O)[O-])cc1 | -6 | x | 6 | 7 | 4 | -5 | x | x
COc1ccc2c(c1)CC/C(=C/c1ccco1)C2=O | -71 | 0 | 16 | 27 | 14 | -14 | x | x
O=C(/C=C/c1ccco1)OCC(=O)N1CCCCC1 | x | x | x | x | x | 3 | x | x
Cc1cccc(NC(=O)CNC(=O)CCc2nc3sc4c(c3c(=O)[nH]2)CCCC4)c1C | x | x | 43* | x | 22 | -11 | 34* | 67*
O=c1/c(=C\c2cccnc2)sc2nc3ccccc3n12 | 14 | -4 | x | 7 | x | x | x | x
Nc1ccccc1-n1c(=O)n(Cc2ccccc2F)c(=O)c2[nH]cnc21 | x | x | 3 | x | 3 | -5 | x | x
CC1CC(=O)c2c(cc3c(-c4c(O)cc(O)c5c(O)c6c(cc45)OC(C)CC6=O)c(O)cc(O)c3c2O)O1 (stereo not drawn) | 47 | 0 | 76* | 93* | 44* | 5 | 25 | 23
O=C(Nc1cccc(S(=O)(=O)NC2=NCCC2)c1)c1cc(-c2ccco2)nc2ccccc12 | 49 | x | 94* | 99* | 27 | 7 | 18 | 74*
CC1=C(C#N)C(=O)OC(C)(C)C1 | -34 | 0 | 100* | 9 | 86* | 63* | 35* | 50*
O=C(O)c1ccccc1-c1ccccc1C(=O)NCc1ccccc1Cl | x | x | 6 | x | 4 | 10 | x | x
COc1ccc(NC(=O)C2CCCN2C(=O)NC2CCCCC2)cc1 (stereo not drawn) | x | x | 2 | x | 2 | 5 | x | x
N#Cc1c(-c2ccco2)cc(-c2ccccn2)nc1N | -19 | 3 | 43* | 66* | 20 | 23 | 14 | 15
O=C(CCc1nnc2n(Cc3ccc(F)cc3)c(=O)c3ccccc3n12)N1CCN(c2ccccn2)CC1 | x | x | 2 | x | 5 | 2 | x | x
CC(=O)N1CCN(c2nc(CC(C)C)c3c(c2C#N)CCC3)CC1 | -10 | 0 | + | 11 | 166* | 157* | 19 | 30
Cc1cccc(NC(=O)CN2C(=O)N/C(=C/c3cc(C)n(-c4cccnc4)c3C)C2=O)c1 | -25 | 0 | 1 | 16 | 2 | -6 | x | x
CC(=O)N1CCc2c(sc(NC(=O)C3CCCN3S(=O)(=O)c3cccs3)c2C(N)=O)C1 (stereo not drawn) | x | x | 64* | x | 67* | 115* | 67* | 76*
CCc1cc(C(=O)Cc2cnn(-c3ccccc3)c2)c(O)cc1O | 5 | -2 | 4 | 4 | 3 | -4 | x | x

High-throughput results: PubChem BioAssay, several laboratories
